Assay outcomes as filed in PubChem BioAssay.
D2 PAM-1 – HTS Assay for Positive Allosteric Modulators of the Human D2 Dopamine Receptor: Primary Screen for Potentiators; AID 485347, 2010; HEK293 T-REx D2, calcium flux, EC20 dopamine potentiation; 0.34% of 340,000 active; potentiation, % at 10 µM; D(2) dopamine receptor (Homo sapiens), P14416;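 active = potentiation over 3 SD above the plate norm, cut at about 30% in these data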; also: 0% is about no effect
Target sequence (P14416 whole entry, looked up): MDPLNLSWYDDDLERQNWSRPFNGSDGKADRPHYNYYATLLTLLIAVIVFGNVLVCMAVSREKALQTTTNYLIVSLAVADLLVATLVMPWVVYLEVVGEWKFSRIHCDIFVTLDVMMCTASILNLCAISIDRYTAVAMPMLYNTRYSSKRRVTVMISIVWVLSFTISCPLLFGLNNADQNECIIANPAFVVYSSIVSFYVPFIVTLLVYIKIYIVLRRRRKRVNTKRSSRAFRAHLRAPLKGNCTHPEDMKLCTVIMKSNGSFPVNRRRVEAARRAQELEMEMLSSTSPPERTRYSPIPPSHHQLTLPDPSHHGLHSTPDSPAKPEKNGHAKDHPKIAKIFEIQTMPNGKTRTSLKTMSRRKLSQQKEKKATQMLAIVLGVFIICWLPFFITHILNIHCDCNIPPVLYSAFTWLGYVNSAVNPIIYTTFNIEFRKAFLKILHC
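Potentiation of an EC20 dopamine calcium response measured kinetically over 180 s, after a preceding 180 s compound-only read flagging agonists. Cells: inducible Hek293 Trex D2 line, 4000/well, cultured overnight at 30 C before dye loading.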
D2 PAM-2 – Beta-Arrestin HTS for Positive Allosteric Modulators of the Human D2 Dopamine Receptor: Potentiators; 0.23% of 360,000 active; DiscoveRx D2 beta-arrestin cells, luminescence, 90 min; 100% = 57 uM dopamine signal; potentiation, % (test concentration not listed); AID 624464, 2012; D(2) dopamine receptor (Homo sapiens), P14416; in the data active = potentiation above about 50%; inconclusive = mostly about 30% to 49%
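PathHunter D2 cells, attached overnight at 37 deg C, received compound in DMSO plus dopamine at EC20 (50 nM final) for 90 min at 37 deg C. Beta-arrestin recruitment was read as luminescence after 1 h with detection reagent at ambient temperature.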
D2 ag-1 – Beta-Arrestin HTS for Positive Allosteric Modulators of the Human D2 Dopamine Receptor: Agonists | activation, % (no concentration beside the values) | DiscoveRx PathHunter D2 beta-arrestin, luminescence, 90 min; 100% = 57 uM dopamine signal | D(2) dopamine receptor (Homo sapiens), P14416 | AID 624465, 2012 | 0.084% of 360,000 active; in the data active = activation above about 40%; inconclusive = between about 15% and that limit
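DiscoveRx PathHunter D2 beta-arrestin cells (2,100/well) attached overnight, then compound-stimulated 90 min at 37 C in HBSS/10 mM HEPES/0.1% Tween-20 buffer; beta-galactosidase complementation read by luminescence after 1 h at ambient temperature. Dopamine 57 uM final (EC100) as control.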
D2 ag-2 – HTS Assay for Allosteric Agonists of the Human D2 Dopamine Receptor: Primary Screen for Agonists. HEK293 T-REx D2 cells, calcium flux agonist mode. activation, % at 2 µM. AID 485358, 2010. 0.53% of 340,000 active;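 active = activation over 3 SD above normal in the single-dose calcium agonist read, cut at about 30% in these data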; also: 0% is about no effect
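In this primary screen, compounds producing a positive calcium signal within 180 s of addition to tetracycline-induced, force-coupled HEK293 Trex D2 cells are flagged; cells are dye-loaded with a no-wash calcium kit beforehand.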
D2 antag – HTS Assay for Allosteric Antagonists of the Human D2 Dopamine Receptor: Primary Screen for Antagonists; HEK293 TREx D2 cells, calcium flux, dopamine EC80; AID 485344, 2010; inhibition, % at 10 µM; 2% of 340,000 active; D(2) dopamine receptor (Homo sapiens), P14416; in the data active = inhibition above about 30%; inactive = below that, where a call was filed; also: 0% is about no effect
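Antagonism is scored as inhibition of an EC80 dopamine-evoked calcium signal in a force-coupled, tetracycline-inducible HEK293 T-REx D2 line, with compound present 180 s before agonist.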
* hit, by the source's call; u = inconclusive; x = not tested or not shown. In the library only some 2.4% were active in any assay of this set; here they are far more common.

SMILES	D2 PAM-1	D2 PAM-2	D2 ag-1	D2 ag-2	D2 antag
COc1ccc(NC(=O)N2CCC(C(=O)c3ccc(F)cc3)CC2)cc1	8	-15	1	0	-15
Cc1cccc(C)c1OC(=O)C(c1ccccc1)c1ccccc1	10	1	-3	0	-10
O=C(c1nc2ncccn2n1)N1CCN(c2ccc(F)cc2)CC1	31*	-11	-3	1	10
CCOc1ccc(-c2cccc(NS(=O)(=O)c3c(C)cc(C)cc3C)c2)nn1	2	x	x	-1	x
CCCCCOc1ccc(C(=O)Nc2ccc(N3CCOCC3)cc2N2CCOCC2)cc1	78*	-2	-2	0	-12
Cc1cc(Cl)ccc1OC(C)C(=O)NCCc1ccc2c(c1)OCCO2 (centres undefined)	-7	-5	-3	1	64*
Cc1ccc2c(c1)C(c1ccc(F)cc1)N(C(=O)COc1ccc(Cl)cc1Cl)CC(=O)N2 (centres undefined)	9	x	x	1	x
CS(=O)(=O)N(CC(N)=O)c1cccc(Br)c1	48*	u	1	1	-4
[O-]/C(=C(\C(=S)Nc1ccccc1F)[n+]1ccccc1)c1ccc(OC(F)F)cc1	1	-5	-3	0	-7
CCn1cnc2cc(NC(=O)c3ccc(C)cc3)ccc21	4	-6	3	1	32*
COC(=O)c1c(-c2cccs2)csc1NC(=O)COc1c(C)ccc(C)c1C	-3	x	x	x	x
CSCC(C)N1CCC(CCC(=O)NC2CC2)CC1 (centres undefined)	101*	-4	-4	0	-23
CCCc1nnc(NC(=O)Cc2coc3ccc(C)cc23)s1	15	x	x	-1	x
Fc1cccc(-c2cc3nc4c(c(N5CCC6(CC5)OCCO6)n3n2)CCCC4)c1	32*	1	-5	-2	5
COc1cc(OC)cc(C(=O)N2CCN(C(=O)c3cccc(F)c3)CC2)c1	-1	6	1	0	31*
Cc1c(C(=O)N/N=C/c2ccoc2)cccc1[N+](=O)[O-]	12	-9	2	-1	67*
Cc1cc(-c2ccc(C(C)C)c(S(=O)(=O)Nc3ccccn3)c2)on1	-4	-3	4	-1	31*
COc1cccc(C2/C(=C(\O)c3ccc4c(c3)OCCO4)C(=O)C(=O)N2Cc2cccnc2)c1 (centres undefined)	-10	-5	-3	0	31*
Cc1ccc(NC(=O)Cn2c(=O)n(Cc3ccc4c(c3)OCO4)c(=O)c3ccc(C(=O)NC4CCCCC4)cc32)cc1	21	x	x	0	x
Cc1oc(-c2ccc(Cl)cc2)nc1CSCC(=O)NC1CCN(Cc2ccccc2)CC1	-10	-34	-3	0	56*
CCN(CC)c1ccc(NS(=O)(=O)c2cc(-c3onc(C)c3C)ccc2OC)c(C)c1	1	x	x	0	x
Cc1nn2c(=O)cc(COC(=O)c3ccc(NC(=O)CCc4ccccc4)cc3)nc2s1	-4	x	x	x	x
CN(O)/C=C1\C(=O)Nc2ccccc21	13	131*	8	1	-2
O=C(CN1CCN(Cc2ccc(Cl)cc2)C1=O)NCCCN1CCN(c2ccc(F)cc2)CC1	-24	-14	3	-1	-14
COc1ccc2c(c1)c1c(c(=O)n(CCc3ccccc3)c(=O)n1Cc1ccc(Cl)cc1)n2C	x	x	x	1	x
Cc1ccc(Cl)c(OCCN2CCCC(C)C2)c1 (centres undefined)	-19	-27	-2	3	53*
O=C(COc1ccc2c(c1)OCO2)Nc1ccc2c(c1)oc1ccccc12	-5	9	2	0	37*
CC(=O)Nc1ccc(C2Nc3c(C)cc(C)cc3-c3cc(C)nn32)cc1 (centres undefined)	1	x	x	1	x
CC(C)C(NC(=O)C12CC3CC(CC(C3)C1)C2)C(=O)NC1=NCCS1 (centres undefined)	15	x	x	0	-6
COc1cc(Cn2c(=O)sc3ccccc32)ccc1OCCC(C)C	-13	x	x	0	x
